A word on the AC50: it is the concentration giving half of the maximal activity seen.

This note sets out measurements from PubChem BioAssay (EPA / NIEHS).

Values joined by “and” are separate entries in the source; they are usually repeats but may differ in a detail not shown here. Identical values can stand only once. Inconclusive results are not listed. More than one record can exist for a structure, and the calls need not agree. Active and inactive are the calls of the source. Rule for the calls, unless noted: active = hit-call score of the fitted dose curve at least 0.9, where 1 is the maximum; inactive = score below 0.9.

Test [1] in a line: ATG_PBREM_CIS: Attagene CIS-FACTORIAL HepG2 Assay for human Phenobarbital-responsive Enhancer Module (PBREM) (AID 2282955). The settings on record: HepG2 PBREM cis-reporter, Attagene multiplexed transcription; actives raise or lower the signal. Summed up:
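After a 24 h incubation with test chemical, transfected HepG2 cells yield total RNA; reporter-specific RT-PCR products are fluorescently labelled, HpaI-digested and resolved by capillary electrophoresis against ROX size standards.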

The target in test [2] is Paired box protein Pax-6 (Homo sapiens) (UniProt P26367). The test can be described thus: ATG_Pax6_CIS: Attagene CIS-FACTORIAL HepG2 Assay for human Paired Box 6 (PAX6) (AID 2282956). The following applies: HepG2 CIS-FACTORIAL PAX6 reporter transcription, RNA readout; actives raise or lower the signal. Summed up:
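HepG2 cells transiently transfected with cis-promoter-driven multiplexed reporter units sensing endogenous transcription factor activity; 24 h chemical exposure. Reporter mRNA quantified by RT-PCR, 6-FAM labelling, HpaI digestion and capillary electrophoresis; bidirectional fit versus DMSO baseline.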

Test [3] is described as follows: ATG_PXRE_CIS: Attagene CIS-FACTORIAL HepG2 Assay for human Pregnane X Receptor Element (PXRE) (AID 2282957). The following applies: HepG2 Attagene CIS-FACTORIAL PXRE reporter, mRNA; actives raise or lower the signal. Summed up: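 Cis-element reporter mRNA in human hepatoma HepG2 cells is measured 24 h post-dosing by RT-PCR, primer-extension labeling and capillary electrophoresis; gain or loss of signal is fitted relative to DMSO.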

Test [4] is described as follows: ATG_RORE_CIS: Attagene CIS-FACTORIAL HepG2 Assay for human RAR-related Orphan Receptor Element (RORE) (AID 2282959). The following applies: HepG2 Attagene cis-factorial RORE reporter, mRNA; actives raise or lower the signal. Put shortly: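 Fluorescence intensity of reporter-specific cDNA fragments, separated by capillary electrophoresis, gives the signal. Source: HepG2 liver cells transiently transfected with cis-element reporters and exposed 24 h; DMSO-normalized bidirectional fit.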

Test [5] can be described thus: ATG_Sox_CIS: Attagene CIS-FACTORIAL HepG2 Assay for human SRY-box transcription factor (SOX) (AID 2282960). The settings on record: HepG2 Attagene cis-factorial SOX reporter, mRNA; actives raise or lower the signal. Put shortly: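 After 24 h of chemical treatment, transfected HepG2 reporter cells are lysed for total RNA. Transcript levels come from RT-PCR with labelled primer extension and capillary electrophoresis, analysed bidirectionally versus DMSO.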

Test [6] addresses Transcription factor Sp1 (Homo sapiens) (UniProt P08047). The test can be described thus: ATG_Sp1_CIS: Attagene CIS-FACTORIAL HepG2 Assay for human Specificity Protein 1 (Sp1) (AID 2282961). The settings on record: HepG2 Sp1 cis-reporter transcription, actives raise or lower the signal. Put shortly: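 Sp1-driven reporter mRNA, read as capillary electrophoresis fluorescence after RT-PCR, in transiently transfected HepG2 cells dosed for 24 h; signal change in either direction relative to DMSO.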

The target in test [7] is Signal transducer and activator of transcription 3 (Homo sapiens) (UniProt P40763). The test can be described thus: ATG_STAT3_CIS: Attagene CIS-FACTORIAL HepG2 Assay for human Signal Transducer and Activator of Transcription 3 (STAT3) (AID 2282963). The settings on record: HepG2, Attagene cis-factorial STAT3 reporter transcription; actives raise or lower the signal. Put shortly: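 Endogenous STAT3-responsive cis-element activity was read in transiently transfected HepG2 cells after 24 h treatment. Reporter transcripts were quantified via RT-PCR and capillary electrophoresis, with DMSO as negative control and bidirectional curve fitting.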

A short description of test [8]: ATG_TCF_b_cat_CIS: Attagene CIS-FACTORIAL HepG2 Assay for human T-Cell-Factor with beta-catenin (TCF/b-cat) (AID 2282965). The settings on record: HepG2 TCF/beta-catenin cis-reporter transcription, actives raise or lower the signal. Summed up: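 Endogenous transcription factor activity is captured through cis-promoter reporter constructs transiently introduced into human HepG2 liver cells. Induced reporter mRNA is measured after 24 h and fitted bidirectionally relative to DMSO.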

Test [9] in a line: ATG_TAL_CIS: Attagene CIS-FACTORIAL HepG2 Assay for human TAL Basal Promoter (AID 2282966).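 Note: background control endpoint measuring basal TAL promoter reporter mRNA not a specific factor.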 The settings on record: HepG2 Attagene cis-factorial TAL promoter reporter; actives raise or lower the signal. Summed up: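 In this cell-based multiplex, HepG2 liver cells bearing cis-promoter reporter constructs are dosed for 24 hours. Total RNA is reverse-transcribed and amplified, labelled fragments are sized by capillary electrophoresis, and signal changes are fitted bidirectionally versus DMSO.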

Test [10] can be described thus: ATG_TGFb_CIS: Attagene CIS-FACTORIAL HepG2 Assay for human Transforming Growth Factor (TGF) (AID 2282967). The following applies: HepG2 Attagene CIS TGFb reporter, mRNA transcription; actives raise or lower the signal. Summed up:
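Transcript-level reporter readout: HepG2 transfectants, 24 h exposure, RNA to cDNA, reporter-specific PCR, fluorescent primer extension, capillary sizing against ROX standards. Gain- or loss-of-signal relative to DMSO.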

Test [11] in a line: ATG_VDRE_CIS: Attagene CIS-FACTORIAL HepG2 Assay for human Vitamin D Receptor Element (VDRE) (AID 2282968). The settings on record: HepG2 VDRE cis-reporter transcription, actives raise or lower the signal. Put shortly: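 Reporter mRNA induction, quantified by capillary electrophoresis of fluorescently labelled RT-PCR products, was read 24 h after dosing HepG2 cells carrying transiently transfected cis-regulated reporter units; gain or loss relative to DMSO.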

Test [12] has as its target Nuclear receptor subfamily 1 group I member 3 (Homo sapiens) (UniProt Q14994). The test can be described thus: ATG_CAR_TRANS: Attagene TRANS-FACTORIAL HepG2 Assay for human Constitutive Androstane Receptor (CAR) (AID 2282969; active = hit-call score of the fitted dose curve at least 0.9, where 1 is the maximum;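 note: activators raise reporter mRNA above DMSO so AC50 marks induction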). The following applies: HepG2 Attagene TRANS-FACTORIAL CAR reporter. Summed up: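 Readout is reporter mRNA induction, quantified by fluorescent primer extension and capillary electrophoresis after RT-PCR. Cells were HepG2 transiently carrying chimeric NR-Gal4 constructs with GAL4-UAS reporters, treated for 24 h; activity scored upward from DMSO.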

The target of test [13] is Estrogen receptor (Homo sapiens) (UniProt P03372). The test can be described thus: ATG_ERa_TRANS: Attagene TRANS-FACTORIAL HepG2 Assay for human Estrogen Receptor alpha (ERa) (AID 2282970; active = hit-call score of the fitted dose curve at least 0.9, where 1 is the maximum). The settings on record: HepG2 Attagene TRANS ERa GAL4 reporter, mRNA. Summed up:
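After 24 h of compound treatment, RNA from HepG2 cells bearing transfected GAL4-UAS reporter constructs is converted to cDNA, amplified and fluorescently labelled. Capillary electrophoresis resolves the ERa-linked reporter; DMSO serves as negative control.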

Test [14] deals with X-box-binding protein 1 (Homo sapiens) (UniProt P17861). The test can be described thus: ATG_Xbp1_CIS: Attagene CIS-FACTORIAL HepG2 Assay for human X-box Binding Protein 1 (XBP1) (AID 2282972). The following applies: HepG2 XBP1 cis-element reporter, Attagene multiplex; actives raise or lower the signal. Put shortly: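 HepG2 cells transiently transfected with multiple cis-element reporter units report endogenous TF activity; 24 h exposure, then reporter mRNA measured by RT-PCR, 6-FAM labelling, HpaI digestion and capillary electrophoresis. Bidirectional fitting versus DMSO.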

Test [15] can be described thus: ATG_Hpa5_TRANS: Attagene TRANS-FACTORIAL HepG2 Assay for human GAL4-Hpa5 Hepatocyte Transcription Factor Basal Promoter (AID 2282975; active = hit-call score of the fitted dose curve at least 0.9, where 1 is the maximum;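 note: hits are increases in reporter mRNA over DMSO baseline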). The settings on record: HepG2 Attagene GAL4-Hpa5 transcription reporter. Summed up: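 Basal-promoter GAL4 background control within the HepG2 trans-factorial panel of transiently transfected reporter units. Reporter mRNA is measured 24 h after dosing by RT-PCR and capillary electrophoresis, fitted for gain of signal versus DMSO.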

Test [16] in a line: ATG_TA_CIS: Attagene CIS-FACTORIAL HepG2 Assay for human TA Basal Promoter (AID 2282964). The following applies: HepG2 Attagene CIS-factorial TA basal promoter reporter; actives raise or lower the signal. Put shortly: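 Multiplexed mRNA reporter assay, HepG2, 24 h. Reporter cDNA amplified, 6-FAM primer-extended, HpaI-cut, CE-sized; DMSO = negative control and baseline.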
The target in test [17] is Steroid hormone receptor ERR1 (Homo sapiens) (UniProt P11474). The test can be described thus: ATG_ERRa_TRANS: Attagene TRANS-FACTORIAL HepG2 Assay for human Estrogen-Related Receptor alpha (ERRa) (AID 2282971; active = hit-call score of the fitted dose curve at least 0.9, where 1 is the maximum). The following applies: HepG2 Attagene TRANS reporter, ERRa transactivation. Summed up: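 Transfected HepG2, 24 h dosing, ERRa-Gal4 chimera driving GAL4-UAS reporter. Readout: reporter mRNA via RT-PCR plus capillary electrophoresis (fluorescence). Positive direction vs DMSO control.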

Test [18] addresses Androgen receptor (Homo sapiens) (UniProt P10275). The test can be described thus: ATG_AR_TRANS: Attagene TRANS-FACTORIAL HepG2 Assay for human Androgen Receptor (AR) (AID 2282973; active = hit-call score of the fitted dose curve at least 0.9, where 1 is the maximum). The following applies: HepG2 Attagene TRANS-FACTORIAL AR reporter transcription. Put shortly: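 Readout is reporter transcript abundance, quantified by fluorescent RT-PCR products separated on capillary electrophoresis. Human HepG2 liver cells carried transiently transfected NR-Gal4 chimera plus GAL4-UAS reporter constructs and were dosed for 24 h; activity scored upward versus DMSO.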

The nature of test [19]: ATG_PPRE_CIS: Attagene CIS-FACTORIAL HepG2 Assay for human Peroxisome Proliferator-activated Response Element (PPRE) (AID 2282958). The settings on record: HepG2 PPRE cis-element reporter, Attagene transcription factor profiling; actives raise or lower the signal. Summed up:
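Multiplexed reporter transcription units under cis-regulatory promoters were transfected into HepG2 cells to capture endogenous factor activity. A 24 h incubation preceded RNA isolation and fluorescent RT-PCR fragment analysis.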

Test [20] is described as follows: ATG_SREBP_CIS: Attagene CIS-FACTORIAL HepG2 Assay for human Sterol Regulatory Element Binding (SREBP) (AID 2282962). The following applies: HepG2 Attagene cis-factorial SREBP reporter, mRNA; actives raise or lower the signal. Summed up:
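HepG2 cells transiently transfected with multiplexed cis-promoter reporter units sensing endogenous transcription factors; reporter mRNA measured 24 h after dosing by RT-PCR, 6-FAM labeling, HpaI digestion and capillary electrophoresis. Bidirectional fit versus DMSO.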

Chain of Transcription factor Sp1 (Homo sapiens) (P08047 whole entry, looked up): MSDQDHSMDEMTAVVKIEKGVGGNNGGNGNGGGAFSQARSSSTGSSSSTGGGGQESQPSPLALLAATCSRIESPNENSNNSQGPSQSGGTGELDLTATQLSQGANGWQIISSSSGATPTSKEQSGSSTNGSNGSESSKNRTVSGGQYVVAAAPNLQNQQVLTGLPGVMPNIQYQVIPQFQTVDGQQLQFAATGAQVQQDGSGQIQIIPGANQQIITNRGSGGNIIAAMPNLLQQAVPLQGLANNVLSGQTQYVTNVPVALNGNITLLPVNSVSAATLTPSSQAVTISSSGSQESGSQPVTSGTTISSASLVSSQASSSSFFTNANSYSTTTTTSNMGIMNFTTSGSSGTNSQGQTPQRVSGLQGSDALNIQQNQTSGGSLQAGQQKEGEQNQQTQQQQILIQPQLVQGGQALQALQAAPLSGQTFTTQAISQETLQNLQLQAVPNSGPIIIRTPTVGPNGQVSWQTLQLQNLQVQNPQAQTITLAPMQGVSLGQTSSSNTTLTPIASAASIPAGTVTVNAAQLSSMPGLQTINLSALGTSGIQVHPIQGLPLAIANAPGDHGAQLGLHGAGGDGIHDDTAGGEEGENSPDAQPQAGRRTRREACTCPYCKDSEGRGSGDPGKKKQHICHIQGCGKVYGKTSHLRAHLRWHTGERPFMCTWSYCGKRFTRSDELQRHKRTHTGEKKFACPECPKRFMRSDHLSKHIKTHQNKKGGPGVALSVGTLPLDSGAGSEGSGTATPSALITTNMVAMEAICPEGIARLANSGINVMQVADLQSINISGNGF
Chain of Steroid hormone receptor ERR1 (Homo sapiens) (P11474 whole entry, looked up, the tested form may be a part): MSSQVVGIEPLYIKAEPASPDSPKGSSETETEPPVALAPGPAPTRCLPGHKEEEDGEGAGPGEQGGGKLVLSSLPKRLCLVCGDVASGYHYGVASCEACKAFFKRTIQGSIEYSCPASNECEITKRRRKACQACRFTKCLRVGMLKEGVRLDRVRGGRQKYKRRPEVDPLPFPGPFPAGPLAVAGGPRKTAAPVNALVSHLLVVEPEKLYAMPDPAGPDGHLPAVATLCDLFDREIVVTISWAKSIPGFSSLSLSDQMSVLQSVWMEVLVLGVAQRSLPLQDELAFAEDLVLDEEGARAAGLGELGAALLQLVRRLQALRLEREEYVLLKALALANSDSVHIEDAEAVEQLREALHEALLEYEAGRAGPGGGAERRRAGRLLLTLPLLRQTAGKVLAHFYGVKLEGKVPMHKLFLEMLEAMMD
Chain of Estrogen receptor (Homo sapiens) (P03372 whole entry, looked up, the tested form may be a part): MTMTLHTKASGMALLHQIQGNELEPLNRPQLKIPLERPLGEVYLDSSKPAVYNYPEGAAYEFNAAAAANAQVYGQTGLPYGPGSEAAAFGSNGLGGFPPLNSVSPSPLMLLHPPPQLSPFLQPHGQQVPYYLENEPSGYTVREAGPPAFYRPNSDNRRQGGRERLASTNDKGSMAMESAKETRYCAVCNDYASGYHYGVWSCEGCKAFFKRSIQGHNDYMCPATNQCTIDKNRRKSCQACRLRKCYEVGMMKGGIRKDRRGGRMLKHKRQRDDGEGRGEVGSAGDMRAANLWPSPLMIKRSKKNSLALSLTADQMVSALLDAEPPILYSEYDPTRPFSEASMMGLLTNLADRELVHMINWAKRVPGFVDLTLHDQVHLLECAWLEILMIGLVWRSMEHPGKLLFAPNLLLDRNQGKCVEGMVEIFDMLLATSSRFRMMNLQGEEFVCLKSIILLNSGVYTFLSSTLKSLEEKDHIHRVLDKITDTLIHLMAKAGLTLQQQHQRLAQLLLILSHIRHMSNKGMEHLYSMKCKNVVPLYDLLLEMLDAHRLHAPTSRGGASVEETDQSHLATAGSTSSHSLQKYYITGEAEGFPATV
Chain of X-box-binding protein 1 (Homo sapiens) (P17861 whole entry, looked up): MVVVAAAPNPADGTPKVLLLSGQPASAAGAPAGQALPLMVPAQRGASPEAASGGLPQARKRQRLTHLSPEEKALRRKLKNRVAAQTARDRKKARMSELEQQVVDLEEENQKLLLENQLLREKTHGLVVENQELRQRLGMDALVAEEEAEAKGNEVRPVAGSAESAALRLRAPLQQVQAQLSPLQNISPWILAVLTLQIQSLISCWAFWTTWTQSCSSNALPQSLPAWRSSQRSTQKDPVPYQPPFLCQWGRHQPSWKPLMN
Chain of Nuclear receptor subfamily 1 group I member 3 (Homo sapiens) (Q14994 whole entry, looked up, the tested form may be a part): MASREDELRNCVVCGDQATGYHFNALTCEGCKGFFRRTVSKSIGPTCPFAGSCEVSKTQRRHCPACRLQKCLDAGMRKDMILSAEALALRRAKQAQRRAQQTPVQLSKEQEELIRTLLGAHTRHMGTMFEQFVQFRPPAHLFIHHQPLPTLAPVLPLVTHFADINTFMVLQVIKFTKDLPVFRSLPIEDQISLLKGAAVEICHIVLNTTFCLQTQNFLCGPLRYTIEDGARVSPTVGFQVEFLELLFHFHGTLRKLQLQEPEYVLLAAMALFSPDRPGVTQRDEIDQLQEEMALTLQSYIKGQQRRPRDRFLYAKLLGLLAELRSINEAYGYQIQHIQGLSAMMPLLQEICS
Chain of Paired box protein Pax-6 (Homo sapiens) (P26367 whole entry, looked up): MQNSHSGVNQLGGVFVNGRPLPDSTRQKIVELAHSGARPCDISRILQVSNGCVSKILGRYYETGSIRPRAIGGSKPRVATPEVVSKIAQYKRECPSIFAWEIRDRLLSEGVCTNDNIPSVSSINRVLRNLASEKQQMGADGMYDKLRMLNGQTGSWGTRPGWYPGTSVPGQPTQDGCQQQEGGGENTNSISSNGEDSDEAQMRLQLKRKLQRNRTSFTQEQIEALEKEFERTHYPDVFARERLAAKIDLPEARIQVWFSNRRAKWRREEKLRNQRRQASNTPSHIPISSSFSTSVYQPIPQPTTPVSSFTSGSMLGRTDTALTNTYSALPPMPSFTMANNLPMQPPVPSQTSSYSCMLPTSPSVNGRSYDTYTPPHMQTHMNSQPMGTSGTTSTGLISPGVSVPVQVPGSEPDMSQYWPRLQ
Chain of Signal transducer and activator of transcription 3 (Homo sapiens) (P40763 whole entry, looked up): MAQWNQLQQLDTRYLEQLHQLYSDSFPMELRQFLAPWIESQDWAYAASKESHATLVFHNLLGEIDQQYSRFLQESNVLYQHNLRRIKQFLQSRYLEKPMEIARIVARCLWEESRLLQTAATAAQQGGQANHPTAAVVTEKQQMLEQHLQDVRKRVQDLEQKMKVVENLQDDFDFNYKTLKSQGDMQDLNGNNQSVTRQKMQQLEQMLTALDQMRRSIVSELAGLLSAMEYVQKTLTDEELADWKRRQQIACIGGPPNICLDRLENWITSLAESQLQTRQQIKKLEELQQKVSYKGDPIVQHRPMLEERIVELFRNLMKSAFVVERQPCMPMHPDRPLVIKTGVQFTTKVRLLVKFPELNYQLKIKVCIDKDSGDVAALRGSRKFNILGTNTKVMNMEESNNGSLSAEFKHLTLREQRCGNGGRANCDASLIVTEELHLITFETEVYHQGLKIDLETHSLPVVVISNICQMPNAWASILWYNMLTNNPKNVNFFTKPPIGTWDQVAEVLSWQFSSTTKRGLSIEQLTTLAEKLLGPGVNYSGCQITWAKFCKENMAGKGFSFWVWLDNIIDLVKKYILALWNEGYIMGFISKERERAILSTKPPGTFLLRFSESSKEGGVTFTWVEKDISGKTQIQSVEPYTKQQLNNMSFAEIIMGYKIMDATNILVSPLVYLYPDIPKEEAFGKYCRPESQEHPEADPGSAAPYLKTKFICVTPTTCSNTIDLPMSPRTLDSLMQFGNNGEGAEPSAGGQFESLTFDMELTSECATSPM
Chain of Androgen receptor (Homo sapiens) (P10275 whole entry, looked up, the tested form may be a part): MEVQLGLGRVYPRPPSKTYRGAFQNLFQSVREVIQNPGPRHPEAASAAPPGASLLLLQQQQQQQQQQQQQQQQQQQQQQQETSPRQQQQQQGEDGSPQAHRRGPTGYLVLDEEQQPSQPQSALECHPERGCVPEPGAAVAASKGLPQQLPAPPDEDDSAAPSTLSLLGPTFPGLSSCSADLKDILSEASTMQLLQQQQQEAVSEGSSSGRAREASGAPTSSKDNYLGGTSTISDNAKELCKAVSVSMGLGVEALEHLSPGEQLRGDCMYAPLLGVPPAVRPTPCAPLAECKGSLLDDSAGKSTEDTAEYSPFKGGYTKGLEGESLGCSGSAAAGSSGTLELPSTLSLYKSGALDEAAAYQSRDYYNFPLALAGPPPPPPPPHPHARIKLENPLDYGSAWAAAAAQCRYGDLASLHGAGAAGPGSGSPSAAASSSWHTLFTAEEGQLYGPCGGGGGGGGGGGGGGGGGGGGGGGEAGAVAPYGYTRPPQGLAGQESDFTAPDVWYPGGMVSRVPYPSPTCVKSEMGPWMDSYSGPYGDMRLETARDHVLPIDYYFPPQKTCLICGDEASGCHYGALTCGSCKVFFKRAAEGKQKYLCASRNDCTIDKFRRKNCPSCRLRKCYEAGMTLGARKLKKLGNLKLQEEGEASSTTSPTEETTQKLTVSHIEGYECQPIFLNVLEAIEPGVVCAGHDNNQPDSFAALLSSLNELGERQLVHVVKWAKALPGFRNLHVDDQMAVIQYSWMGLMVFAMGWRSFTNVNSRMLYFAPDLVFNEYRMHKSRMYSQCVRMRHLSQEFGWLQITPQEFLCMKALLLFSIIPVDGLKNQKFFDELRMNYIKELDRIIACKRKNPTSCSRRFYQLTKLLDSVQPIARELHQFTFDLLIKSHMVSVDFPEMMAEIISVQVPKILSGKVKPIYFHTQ

As to `CCCCC(CC)COC(=O)c1ccccc1C(=O)OCC(CC)CCCC` (stereo not drawn), the result in [1], in [2], in test [4], in [5], in [6] and in test [7] was inactive. For the same compound, the call in [8], in test [9], in test [10], in test [11], in test [12] and in test [13] was inactive. Moreover, the outcome in test [14] and in test [15] was inactive. Also, in [3], the AC50 was 9.84 µM (active).
For `N#CC(CCc1ccc(Cl)cc1)(Cn1cncn1)c1ccccc1` (stereo not drawn), the result in test [1], in test [2], in test [4], in [5], in [6] and in [7] was inactive. Also, the call in test [8], in test [9], in [10], in test [11], in [13] and in test [17] was inactive. For the same compound, the result in [14], in [18] and in [15] was inactive. Besides, the AC50 is 1.5 µM (active) in test [3] and 16.9 µM (active) in test [16].
For the compound `C=CC1(C)OC(=O)N(c2cc(Cl)cc(Cl)c2)C1=O` (stereo not drawn), the compound was classed as inactive in [2], in [3], in test [4], in test [5], in [6] and in test [7]. For the same compound, the call in test [8], in test [9], in [10], in test [11], in test [13] and in test [14] was inactive. The compound was called inactive in test [15]. For the same compound, in test [3], the AC50 is 17.3 µM (active) and 31.1 µM (active) and 33 µM (active).
Turning to `CNC(=S)S`, the outcome in [1], in test [2], in [3], in test [5], in test [6] and in [7] was inactive. Besides, the compound was called inactive in [8], in test [9], in test [10], in [11], in test [12] and in test [14]. In addition, the figures for the AC50 in [3] and in [8] were 80 µM (active) and 168 µM (active), respectively.
Take `CCCCOC(=O)c1ccccc1C(=O)OCCCC`: the outcome in test [2], in [4], in test [5], in [6], in [7] and in [8] was inactive. The compound was called inactive in [9], in test [10], in test [11], in test [12], in test [13] and in test [17]. Also, the call in test [14] was inactive. Besides, the AC50 in test [3] is 27.4 µM (active) [middle of 5 runs]; in [4], 29 µM (active) and 50 µM (active); in test [10] it was 65.8 µM (active).
Turning to `COC(=O)C=C(C)OP(=O)(OC)OC`, the compound was called inactive in test [2], in [3], in test [19], in test [4], in test [5] and in test [6]. Further, the result in [20], in test [7], in test [16], in test [8], in test [9] and in [10] was inactive. Further, the result in test [11], in [12], in test [13], in test [17] and in test [14] was inactive.
